Assay results from PubChem BioAssay AID624296 (National Center for Advancing Translational Sciences (NCATS), 2012).
About 9,900 (2.8%) of roughly 350,000 compounds were called active. Not shown: some 15% with an inconclusive outcome. The call rests on the fitted dose curve; in most records, active means well fitted activation curve with a large enough effect; inconclusive means small, poorly fitted or top-dose-only effect; inactive means no such curve, though single readings can be large or run the other way. The sample as a whole holds a higher share of actives than the screen did.

Assay: A quantitative high throughput screen for small molecules that induce DNA re-replication in MCF 10a normal breast cells. Further: nearly all actives have a fitted effect of over 50% in size. On activity, positive = re-replication: % of control where 0% means no effect.
Conditions: MCF 10A DNA re-replication, Hoechst nuclear intensity, 48 h; series mostly up to 46.1 µM; activity, positive = re-replication: at the top concentration
Potency means the concentration at half of the fitted maximal effect.

SMILES	activity, positive = re-replication	Potency
Cc1ccc(-c2cc(C(=O)Nc3nn[nH]n3)c3ccccc3n2)c(C)c1	-0.175% (inactive)	–
CN1C(=O)[C@H]2[C@@H](/C=C/c3ccccc3)N3C(=O)CN(Cc4ccc(-c5ccccc5)cc4)C(=O)[C@@]3(C)[C@H]2C1=O	9.52% (inactive)	–
CCO/N=C(/C)c1c(O)cc(-c2ccccc2)n(-c2ccccc2)c1=O	–	14.6 µM (active)
CCOc1ccc(/C=C(/C#N)c2nnc(N3CCOCC3)n2-c2ccccc2)cc1OC	-7.13% (inactive)	–
O=S(=O)(NCCCCCCNS(=O)(=O)c1c(F)cccc1F)c1ccc2c(c1)OCCO2	12.4% (inactive)	–
CSc1ccc(/C=N\NC(=O)COc2ccc(Cl)cc2Br)cc1	–	13 µM (active)
C[C@]12CCC(=O)C=C1C=CC1C2CC[C@@]2(C)C1CC[C@@]21CCC(=O)O1 (some centres undefined)	-1.52% (inactive)	–
CCCCC(=O)N/N=C(\C)CC(=O)Nc1cc(Cl)ccc1OC	-0.526% (inactive)	–
Cc1ccccc1N1CCN(C(=O)c2cccnc2)CC1	1.77% (inactive)	–
Nn1c(SCC(=O)Nc2nccs2)nnc1-c1ccco1	-0.773% (inactive)	–
O=C(c1ccc(S(=O)(=O)NCc2ccco2)cc1)N1CCN(c2ccccc2)CC1	3.64% (inactive)	–
O=C(Nc1ccc2ccccc2c1)Nc1ccc2snnc2c1	–	5.8 µM (active)
CCOC(=O)C1(Cc2cccc(OC)c2)CCN(Cc2csc(C(C)=O)c2)CC1	–	8.2 µM (active)
O=C(NCc1ccccc1)C(=O)NCC1OCCN1S(=O)(=O)c1ccc(Br)cc1 (centres undefined)	-8.9% (inactive)	–
CCCC(=O)n1nc(-c2ccccc2)nc1N	-0.296% (inactive)	–
CN(Cc1ccc(F)cc1)C(=O)CN1C(=O)c2ccccc2S1(=O)=O	-0.62% (inactive)	–
Cc1cc(CO)nn1-c1ccc([N+](=O)[O-])cc1	-1.81% (inactive)	–
O=C(COC(=O)c1c(Cl)cccc1Cl)Nc1cccc(S(=O)(=O)NC2=NCCCCC2)c1	3.95% (inactive)	–
CC(=O)n1cc([C@H]2C=C(C(=O)N3CCOCC3)O[C@@H](OCc3ccc(CO)cc3)C2)c2ccccc21	-18.7% (inactive)	–
O=C1CCCc2c1nc(-c1cccc(Cl)c1)n2O	–	1.46 µM (active)
COc1ccccc1Cn1c(=S)[nH]c2cc(C(=O)N3CCN(C)CC3)ccc2c1=O	29.4% (inactive)	–
CSCCC(NC(=O)COc1ccccc1)C(=O)OCc1ccc(Cl)cc1 (centres undefined)	-3.5% (inactive)	–
COc1ccccc1NC(=O)COC(=O)CNC(=O)C1CCCCC1	2.67% (inactive)	–
Cc1ccc(N(CC(=O)Nc2cccc(N(C)S(C)(=O)=O)c2)S(C)(=O)=O)cc1	-6.44% (inactive)	–
COc1cc2c(cc1OC)C(c1ccc(C)o1)CC(=O)N2 (centres undefined)	-6.53% (inactive)	–

SMILES	activity, positive = re-replication	Potency
CC(=O)Nc1ccc(-c2csc(NC=C3C(=O)OC(C)(C)OC3=O)n2)cc1	-2.67% (inactive)	–
CCCCNS(=O)(=O)CCNCc1ccccc1OC	-16.6% (inactive)	–
O=C(Nc1ccc(F)cc1)C1CCN(C(=O)c2ccc([N+](=O)[O-])cc2)CC1	11.3% (inactive)	–
O=Cc1c(N2CCN(c3cccc(Cl)c3)CC2)nc2ccccn2c1=O	11.1% (inactive)	–
CCOc1ccc(S(=O)(=O)N2CCC(C(=O)NCC(=O)Nc3cccc(Cl)c3C)CC2)cc1	27.2% (inactive)	–
CCOc1ccccc1C1C(C(=O)OC)=CN(C)C=C1C(=O)OC	–	14.6 µM (active)
Cc1ccc(NC(=O)c2sc3nc(N)c(C#N)cc3c2N)cc1	99% (inactive)	–
Cc1cccc(NS(=O)(=O)c2ccc(C)c(C(=O)NCC(c3ccccc3)N(C)C)c2)c1 (centres undefined)	15.4% (inactive)	–
CCN(CC(=O)Nc1ccccc1C(=O)NC1CC1)Cc1cccs1	1.46% (inactive)	–
O=C(O[C@@H]1[C@H](Cc2ccccc2)NS(=O)(=O)[C@H]2C[C@@H]3C=C[C@]12O3)c1ccccc1Br	-7.18% (inactive)	–
Cc1ccc(OCCNC(=O)CN2C(=O)NC3(CCCC3)C2=O)cc1	11.1% (inactive)	–
CSc1ncccc1C(=O)Nc1ccc2c(c1)OCO2	2.63% (inactive)	–
COC(=O)c1ccc(CNC(=O)c2ccc(S(=O)(=O)N3CCCCCC3)cc2)cc1	3.13% (inactive)	–
COc1cccc(NC(=O)[C@H](Cc2c[nH]c3ccccc23)NC(=O)[C@@H]2Cc3ccccc3CN2)c1	–	18.4 µM (active)
O=C(Nc1nnc(-c2ccccc2)o1)c1cccc(S(=O)(=O)N2CCOCC2)c1	3.72% (inactive)	–
Cn1cc(C2OC(=O)c3ccccc32)c2ccccc21 (centres undefined)	74.6% (inactive)	–
CCCC(NCC(=O)Nc1ccccc1C(=O)NC1CC1)c1ccccc1 (centres undefined)	8.84% (inactive)	–
CCOc1cc(/C=C(\C#N)c2nc(-c3cccs3)c(NC(C)=O)s2)ccc1O	–	5.8 µM (active)
O=C(OC12CC3CC(CC(C3)C1)C2)c1ccc(NCc2cc(O)ccc2O)cc1	6.95% (inactive)	–
CCOC(=O)C1CCN(c2ncnc3c2oc2ccc(Br)cc23)CC1	–	20.6 µM (active)
COCCCNC(=O)/C=C/c1ccc(OCc2c(F)cccc2Cl)cc1	-0.518% (inactive)	–
COc1ccc(C(=O)NCC2CCCCC2)cc1S(=O)(=O)N1CCCC1	-4.77% (inactive)	–
COc1cc(/C=N/NC(=O)Nc2ccccc2)ccc1OCCOc1ccccc1C	–	1.16 µM (active)
Nn1c(SCC(=O)NC2CCCc3ccccc32)nnc1C1CC1 (centres undefined)	-1.36% (inactive)	–
CCN(CC)c1ccc(/C=N/NC(=O)CNC(=O)c2cccnc2)cc1	2.8% (inactive)	–

SMILES	activity, positive = re-replication	Potency
Cc1nn(Cc2ccccc2)c2c1C(c1ccccc1)C(C#N)=C(N)O2 (centres undefined)	-2.92% (inactive)	–
Cc1cccc(NC(=O)CSc2nc3[nH]ncc3c(=O)[nH]2)c1	1.23% (inactive)	–
NC(N)=Nc1nc(-c2ccccc2)c2cc(Cl)ccc2n1	18% (inactive)	–
Cn1nccc1CNC(=O)c1ccnn1C	2.28% (inactive)	–
COc1cc(OC)cc(C(=O)N[C@H](C(=O)NNC(=O)c2ccc(Br)cc2)C(C)C)c1	-33.2% (inactive)	–
Cc1ccc(OCCCC(=O)Nc2ccc3c(c2)OCCO3)cc1	-1.53% (inactive)	–
O=C(NCc1cc(C(F)(F)F)cc(C(F)(F)F)c1)C1CC(c2cccc(F)c2)=NO1 (centres undefined)	-1.76% (inactive)	–
O=C(CSc1cccc[n+]1[O-])c1ccc(Cl)cc1	-1.47% (inactive)	–
O=C(COC(=O)COc1cc(Cl)c(Cl)cc1Cl)NC1CC1	1.27% (inactive)	–
COc1ccc(-c2cc3ncccc3cn2)cc1	11.1% (inactive)	–
Cc1ccc(C)c(N2CCN(C(=O)CCc3nc(-c4cccc(C(F)(F)F)c4)no3)CC2)c1	1.26% (inactive)	–
CCN1CCC2(CC1)N=C(c1ccc(F)cc1)C(=S)N2C(=O)c1ccc(C)cc1	–	13 µM (active)
COc1ccc(-c2nc3c(s2)CCc2onc(-c4ccc(Br)cc4)c2-3)cc1	-16.8% (inactive)	–
CCOC(=O)C(C)n1cnc2c(nnn2-c2cccc(OC)c2)c1=O (centres undefined)	-1.31% (inactive)	–
O=S(=O)(NCc1ccc(Cl)cc1Cl)c1cccs1	-8.83% (inactive)	–
COc1ccc(-c2ccc3c(c2)[C@@H]2C[C@H](N(C)S(=O)(=O)c4ccccc4)[C@H]([C@H](C)O)C(=O)N2CC3)cc1	-0.341% (inactive)	–
O=C(CSc1ncnc2sccc12)N1CCN(C(=O)c2cccs2)CC1	7.41% (inactive)	–
NNc1nc2c(Cl)cccc2s1	–	16.4 µM (active)
CC1CCc2[nH]c3ccc(C(=O)N(C)CC(=O)Nc4cccc(F)c4)cc3c2C1 (centres undefined)	19.4% (inactive)	–
O=C(Nc1nnc(SCc2c(Cl)cccc2Cl)s1)c1cccc([N+](=O)[O-])c1	21% (inactive)	–
COc1ccc(OC)c(-c2csc(NC(=O)COC(=O)C3CC3)n2)c1	2.73% (inactive)	–
Cn1c(CNC(=O)c2ccco2)nnc1SCC(=O)N1CCN(c2ccccc2)CC1	2.16% (inactive)	–
Cc1nnnn1/C(=C\c1ccccc1)C(=O)OCC(=O)N1CC2(C)CC1CC(C)(C)C2 (centres undefined)	–	16.4 µM (active)
CCn1ccnc1CN(C)C(=O)c1cc(COc2ccc(Cl)cc2OC)on1	-7.68% (inactive)	–
CCOC(=O)Cc1csc(SCC(=O)Nc2ccc(C)cc2F)n1	2.76% (inactive)	–

SMILES	activity, positive = re-replication	Potency
O=C(Nc1ccncc1)c1ccc(Cl)c([N+](=O)[O-])c1	15.4% (inactive)	–
CCN(CC(=O)Nc1ccc(NC(C)=O)cc1)C(=O)CSC(=S)N1CCCC1	6.12% (inactive)	–
O=C(CC1NCCNC1=O)Nc1ccc(Oc2ccccc2)cc1 (centres undefined)	-9.06% (inactive)	–
CCOC(=O)CSC1=C(C#N)C(c2sccc2C)CC(=O)N1 (centres undefined)	–	2 µM (active)
COc1ccc(OC)c(/C(C)=N\NC(=O)c2cc3cc(Cl)ccc3n2C)c1	–	14.6 µM (active)
CC1CC(C)CN(CC(=O)N2c3ccccc3CCc3ccccc32)C1 (centres undefined)	14.8% (inactive)	–
O=C(C(Cl)Cl)N1CCN(c2ccccn2)CC1	-1.55% (inactive)	–
CN(CC(=O)NC1CCN(Cc2ccccc2)CC1)S(=O)(=O)c1ccc(Cl)s1	1.48% (inactive)	–
COc1ccc(Nc2cc(C)nc(-n3nc(C)cc3C)n2)cc1	–	2.06 µM (active)
O=C(Nc1ccccc1-c1ccccc1)c1ccccc1[N+](=O)[O-]	17.7% (inactive)	–
COc1ccc(C(=O)Nc2cccc(S(C)(=O)=O)c2)cc1	15.3% (inactive)	–
COc1ccc(C(=O)Nc2ccc(N3CCC(C)CC3)cc2)cc1Br	-4.31% (inactive)	–
Cc1ccc(NC(=O)c2cccc(S(=O)(=O)N3CCCc4ccccc43)c2)nc1	15.6% (inactive)	–
COc1ccc(-c2csc(Nc3ccccn3)n2)cc1	0.252% (inactive)	–
Cc1ccc(-n2c(SCC(=O)N3CCC(C(=O)O)CC3)nc3ccccc3c2=O)cc1C	-3.72% (inactive)	–
COc1ccc(S(=O)(=O)N2CCOCC2)cc1NC(=O)c1ccc(OCC(C)C)c(OC)c1	-3.94% (inactive)	–
COc1ccc(NC(=O)CNC(=O)Cc2ccccc2)cc1OC	2.51% (inactive)	–
Cc1ccccc1-n1c(C)cc(/C=C2\NC(=O)NC2=O)c1C	–	25.9 µM (active)
COC(=O)c1ccc(COc2ccc(/C=C/C(=O)c3ccc(OC)c(CSCC(=O)O)c3)cc2OC)cc1	–	2.91 µM (active)
COc1ccc(-c2csc3ncnc(N4CCN(S(=O)(=O)c5cccc(F)c5)CC4)c23)cc1	12.9% (inactive)	–
Cc1ccc(-c2nn(-c3ccccc3)cc2/C=C2\SC(=S)N(CCCCCC(=O)O)C2=O)o1	–	18.4 µM (active)
CCCN(CC1CC1)C(=O)COC(=O)c1ccc(C)cc1O	5.42% (inactive)	–
COc1cccc(C(=O)Nc2nc3ccc(S(C)(=O)=O)cc3s2)c1	1.21% (inactive)	–
CCCn1nc(NS(=O)(=O)c2ccc(F)cc2)c2cc3ccccc3nc21	-1.72% (inactive)	–
